PubChem BioAssay AID1159580 (chemical genetic matrix, 2015)
The whole screen tested about 5,500 compounds, of which about 2,000 (36%) were called active. Another 18% or so got no clear call; they are omitted. The list shows a part of the results. A number with no mark means an inactive call. No stated cut-off is given here; in the data, active means normalized growth mostly below about 0.91 (no sharp cut-off); inconclusive means no clear call, values can overlap the other calls; inactive means mostly above about 0.92.

Test: chemical genetic growth profiling, strain panel (AID 1159580);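 further: tested at 20 µM; growth read once vehicle control cultures reached saturation at 30 °C; 1 = growth at the plate median or of vehicle wells; lower values mean less growth of the strain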
Conditions: S. cerevisiae deletion strains, growth OD

S=C(Nc1ccc(Cl)cc1Cl)N(c1cccc(Cl)c1)c1nc2ccccc2s1
normalized growth (locus YAR019C, strain CDC15, active compounds read low): 0.956
normalized growth (locus YBL105C, strain PKC1, active compounds read low): 0.96
normalized growth (locus YBR135W, strain CKS1, active compounds read low): 0.951
normalized growth (locus YBR136W, strain MEC1, active compounds read low): 0.962
normalized growth (locus YBR160W, strain CDC28, active compounds read low): 0.964
normalized growth (locus YDL017W, strain CDC7, active compounds read low): 0.96
normalized growth (locus YDL028C, strain MPS1, active compounds read low): 0.963
normalized growth (locus YDL101C, strain DUN1, active compounds read low): 0.987
normalized growth (locus YDL108W, strain KIN28, active compounds read low): 0.955
normalized growth (locus YDL132W, strain cdc53, active compounds read low): 0.967
normalized growth (locus YDL214C, strain PRR2, active compounds read low): 0.821
normalized growth (locus YDR052C, strain DBF4, active compounds read low): 0.964
normalized growth (locus YDR054C, strain cdc34, active compounds read low): 0.955
normalized growth (locus YDR226W, strain ADK1, active compounds read low): 0.954
normalized growth (locus YDR477W, strain SNF1, active compounds read low): 0.778
normalized growth (locus YER123W, strain YCK3, active compounds read low): 0.778
normalized growth (locus YER133W, strain GLC7, active compounds read low): 0.765
normalized growth (locus YFL009W, strain cdc4, active compounds read low): 0.951
normalized growth (locus YFL029C, strain CAK1, active compounds read low): 0.962
normalized growth (locus YFR003C, strain YPI1, active compounds read low): 0.961
normalized growth (locus YFR019W, strain FAB1, active compounds read low): 0.878
normalized growth (locus YFR028C, strain CDC14, active compounds read low): 0.949
normalized growth (locus YGR040W, strain KSS1, active compounds read low): 0.785
normalized growth (locus YGR052W, strain FMP48, active compounds read low): 0.846
normalized growth (locus YGR092W, strain DBF2, active compounds read low): 0.598
normalized growth (locus YHR030C, strain SLT2, active compounds read low): 0.674 (active)
normalized growth (locus YHR079C, strain IRE1, active compounds read low): 0.779
normalized growth (locus YHR082C, strain KSP1, active compounds read low): 0.871
normalized growth (locus YHR205W, strain SCH9, active compounds read low): 0.778
normalized growth (locus YIL147C, strain SLN1, active compounds read low): 0.963
normalized growth (locus YJL095W, strain BCK1, active compounds read low): 0.75
normalized growth (locus YJL128C, strain PBS2, active compounds read low): 0.933
normalized growth (locus YJL157C, strain FAR1, active compounds read low): 0.794
normalized growth (locus YJR016C, strain ILV3, active compounds read low): 0.955
normalized growth (locus YJR066W, strain TOR1 (second series), active compounds read low): 0.714
normalized growth (locus YJR066W, strain TOR1, active compounds read low): 0.777
normalized growth (locus YKL048C, strain ELM1, active compounds read low): 0.885
normalized growth (locus YKL067W, strain YNK1, active compounds read low): 0.835
normalized growth (locus YKL101W, strain HSL1, active compounds read low): 0.823
normalized growth (locus YKL193C, strain SDS22, active compounds read low): 0.957
normalized growth (locus YKL203C, strain TOR2, active compounds read low): 0.849
normalized growth (locus YLR113W, strain HOG1, active compounds read low): 0.743 (active)
normalized growth (locus YLR133W, strain CKI1, active compounds read low): 0.783
normalized growth (locus YLR403W, strain SFP1, active compounds read low): 0.664
normalized growth (locus YML070W, strain DAK1, active compounds read low): 0.795
normalized growth (locus YMR001C, strain CDC5, active compounds read low): 0.951
normalized growth (locus YMR205C, strain PFK2 (second series), active compounds read low): 0.82
normalized growth (locus YMR277W, strain FCP1, active compounds read low): 0.95
normalized growth (locus YNL006W, strain LST8, active compounds read low): 0.955
normalized growth (locus YNL020C, strain ARK1, active compounds read low): 0.763
normalized growth (locus YNL161W, strain CBK1, active compounds read low): 0.949
normalized growth (locus YNL183C, strain NPR1, active compounds read low): 0.817
normalized growth (locus YNL207W, strain RIO2, active compounds read low): 0.955
normalized growth (locus YNL222W, strain SSU72, active compounds read low): 0.963
normalized growth (locus YNL307C, strain MCK1 (second series), active compounds read low): 0.784
normalized growth (locus YOL078W, strain AVO1, active compounds read low): 0.957
normalized growth (locus YOL136C, strain PFK27, active compounds read low): 0.816
normalized growth (locus YOR061W, strain CKA2, active compounds read low): 0.712
normalized growth (locus YOR119C, strain RIO1, active compounds read low): 0.811
normalized growth (locus YOR231W, strain MKK1, active compounds read low): 0.809
normalized growth (locus YOR329C, strain SCD5, active compounds read low): 0.962
normalized growth (locus YPL031C, strain PHO85, active compounds read low): 0.734
normalized growth (locus YPL153C, strain RAD53, active compounds read low): 0.811
normalized growth (locus YPL204W, strain HRR25, active compounds read low): 0.719
normalized growth (locus YPL209C, strain IPL1, active compounds read low): 0.96
normalized growth (locus YPL256C, strain CLN2, active compounds read low): 0.791 (active)
normalized growth (locus YPR025C, strain CCL1, active compounds read low): 0.961
normalized growth (locus YPR106W, strain ISR1, active compounds read low): 0.961
normalized growth (locus YPR111W, strain DBF20, active compounds read low): 0.949
normalized growth (strain NNK1, active compounds read low): 0.951
normalized growth (strain TSCII, active compounds read low): 0.954
